Bioassay records from PubChem BioAssay.
Hits are enriched below; roughly 2.7% of the tested compounds scored in any of these assays.
ERG Ets-DNA blk: blocks human ERG Ets domain binding to DNA; P11308; fluorescence polarization, His-ERG Ets domain / labelled DNA; Potency, µM (titrated, usually from 76.9 µM), for inactives: top-dose FP activity, negative = inhibition, most hits filed as inhibitors; 0.028% of 370,000 active; active means well fitted inhibition curve with a large enough effect in the polarisation, with a control signal flat; inconclusive means small, poorly fitted or top-dose-only effect, or effect the other way, or a change in a side signal; inactive means no such curve, though single readings can be large or run the other way; the % refers to the polarisation;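 further: polarization taken with two DNA probes labelled with fluorescein and Texas red; potency means the concentration at half of the fitted maximal effect; % of control where 0% means no effect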
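His-tagged ERG Ets domain (1 uM in the protein solution; 300mM KCl, 50mM Tris-HCl, 1mM EDTA, 1mM DTT, pH 7.5) received compound, then a probe mix of 5 nM fluorescein-DNA and 100nM Texas-615-DNA. Fluorescence polarization was read for both dyes.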
ALOX12 inh: inhibitors of human 12S-lipoxygenase ALOX12 | purified 12hLO, xylenol orange hydroperoxide absorbance | Potency, µM (top dose mostly 108 µM), for the others: at the top dose activity change, negative = inhibition, most hits filed as inhibitors | P18054 | 1.1% of 580,000 active; further: potency means the concentration at half of the fitted maximal effect; on the % scale 0 is the no-effect control and ±100 the full control effect
Target sequence (P18054 whole entry, looked up): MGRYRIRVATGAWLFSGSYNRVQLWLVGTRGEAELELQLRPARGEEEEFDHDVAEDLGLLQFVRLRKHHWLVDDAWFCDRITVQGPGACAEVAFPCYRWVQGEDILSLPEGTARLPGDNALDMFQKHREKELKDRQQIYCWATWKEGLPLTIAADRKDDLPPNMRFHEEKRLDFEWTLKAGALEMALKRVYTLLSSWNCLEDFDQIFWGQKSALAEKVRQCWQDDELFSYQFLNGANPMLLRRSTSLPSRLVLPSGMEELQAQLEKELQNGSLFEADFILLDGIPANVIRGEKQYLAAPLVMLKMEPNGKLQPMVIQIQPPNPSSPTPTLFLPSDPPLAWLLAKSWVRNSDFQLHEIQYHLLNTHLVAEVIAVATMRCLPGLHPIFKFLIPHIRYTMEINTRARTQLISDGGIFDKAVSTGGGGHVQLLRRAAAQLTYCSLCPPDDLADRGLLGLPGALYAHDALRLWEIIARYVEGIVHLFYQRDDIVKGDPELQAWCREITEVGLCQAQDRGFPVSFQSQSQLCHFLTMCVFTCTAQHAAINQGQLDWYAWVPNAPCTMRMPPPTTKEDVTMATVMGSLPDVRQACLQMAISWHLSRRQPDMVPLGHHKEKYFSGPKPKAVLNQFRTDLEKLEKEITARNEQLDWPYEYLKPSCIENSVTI
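Purified human 12hLO (150 nM final) in 25 mM Hepes, 0.01% Triton X-100, pH 7.0 was preincubated 15 min at room temperature with compound. Then 40 uM arachidonic acid was added, 30 min. Hydroperoxide was read by Fe-XO absorbance ratio 573/405 nm.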
Nrf2 ARE act: activators of Nrf2 (ARE) signaling. Potency, µM (highest dose often 46.1 µM), without a hit: at the highest dose activation, usual class: activators. 0.31% of 410,000 active. AREc32 ARE-luciferase reporter (MCF7-derived line), luminescence, 24 h; further: potency means the concentration at half of the fitted maximal effect; % of control where 0% means no effect; nearly all actives have a fitted effect of over 65% in size
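ARE-driven firefly luciferase activity in AREc32 cells measured after a 24 hr compound exposure at 37 deg C, using Steady-Glo reagent and a 30 min room-temperature hold.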
Nrf2 block: Nrf2 pathway inhibition; A549 ARE-Fluc reporter, luciferase luminescence, 18-24 h; Potency, µM (series often up to 46 µM), for the others: at the top dose activity change, negative = inhibition, hits mostly inhibitors; 2.1% of 360,000 active; AID 504444; further: potency means the concentration at half of the fitted maximal effect; on the % scale 0 is the no-effect control and ±100 the full control effect; nearly all actives have a fitted effect of over 60% in size
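Quantitative HTS in A549 cells stably bearing an antioxidant response element-firefly luciferase construct. Inhibition of Nrf2-driven transcription was scored by luminescence after 18-24 h of compound exposure at 37 °C.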
A549 tox: A549 cytotoxicity, counter-screen for Nrf2 inhibitors. A549 ARE-Fluc cells, CellTiter-Fluor viability, 18-24 h. Potency, µM (series often up to 46 µM), for the others: at the top dose activity change, negative = cytotoxicity, hits mostly inhibitors. 0.16% of 390,000 active. AID 504648; further: potency means the concentration at half of the fitted maximal effect; on the % scale 0 is the no-effect control and ±100 the full control effect
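A549 ARE-Fluc cells in 5% FBS OPTI-MEM, 5000 cells/well, rested 2 h then exposed to compounds in concentration-response for 18-24 h at 37 °C. Viability by CellTiter-Fluor fluorescence (Ex 405/Em 525) after 30 min; luciferase luminescence (BugLite, 15 min, RT) read afterwards.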
LDHA block: inhibitors of human lactate dehydrogenase A | activity change, % (values are at about 110 or 230 µM) | 0.15% of 480,000 active | P00338 | purified LDHA, NADH/diaphorase-resazurin fluorescence; active compounds read low; in the data active means activity change below about -30%; inconclusive means mostly about -25% to -30%;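 further: plate controls were DMSO wells for no effect and wells without enzyme for full effect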
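Remaining NADH was detected by diaphorase (0.133 mg/mL) converting 37 µM resazurin to fluorescent resorufin, read at 0 and 20 minutes. The preceding 5-minute room-temperature reaction used 2 nM LDHA, 0.2 mM sodium pyruvate and 0.06 mM NADH at pH 7.4.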
The depositor's hits bear a star; u = inconclusive; x = no result shown; [ ] = dose if it differs, or a comment. Unless noted, the call rests on the fitted dose curve; in most records, active means well fitted curve in the direction sought with a large enough effect; inconclusive means small, poorly fitted or top-dose-only effect, or another doubt; inactive means no such curve, though single readings can be large; an effect the other way counts as inactive or inconclusive.

SMILES	ERG Ets-DNA blk	ALOX12 inh	Nrf2 ARE act	Nrf2 block	A549 tox	LDHA block
CC(=O)c1ccc(N2CCN(Cc3cc(=O)n4c(-c5ccccc5)csc4n3)CC2)cc1	1%	0%	7%	u	2%	-3
CN1N=C(N)c2cn(C3OC(COP(=O)(O)O)C(O)C3O)c3ncnc1c23 (stereo not drawn)	-6%	u	4%	-19%	-12%	-32*
NC(N)=NC(N)=NCCc1ccccc1	-2%	24%	2%	13µM*	-6%	-2
CC1CC1c1ccc(/C=C(\C#N)C(=O)Nc2ccccc2Cl)o1 (stereo not drawn)	-4%	-2%	13µM*	28%	-4%	6
CCC(=O)N1CCc2cc(S(=O)(=O)CCC(=O)N3CCN(c4cccc(C)c4)C(C)C3)ccc21 (stereo not drawn)	-9%	-19%	3%	21µM*	6%	-1
Cc1cccn2cc(CSc3ncc(C(F)(F)F)cc3Cl)nc12	x	9%	x	x	x	4
Cc1ccc(NC(=O)C2CCCN(S(=O)(=O)c3cnc[nH]3)C2)cc1C (stereo not drawn)	4%	-2%	-1%	-13%	2%	-2
COc1ccc(Cl)cc1NC(=O)c1cc2ccccn2n1	3%	-13%	5.6µM*	u	13%	0
Cc1cccc(N(C(=O)c2snc(C(N)=O)c2N)C(C(=O)NCc2ccccc2)c2ccncc2)c1 (stereo not drawn)	-3%	-25%	0%	23µM*	-15%	-6
COCCNC(=S)Nc1ccc(N2CCOCC2)c(S(=O)(=O)Nc2ccc(Cl)cc2)c1	x	5µM*	-1%	x	x	-11
COc1ccccc1N1CCN([C@@H]2[C@H](O)[C@H](CO)O[C@@H]2CNC(C)=O)CC1	x	-10%	x	x	x	x
O=C(NCC1CCCO1)c1cc(-c2ccncc2)nc2ccccc12 (stereo not drawn)	5%	-4%	0%	-6%	-1%	-3
CN(C)c1ccc(CNC(=O)c2nccnc2N)cn1	x	-72%	x	x	x	0
COCc1ccc(CN2CCCC(C(=O)Nc3ccccc3-c3ccc(OC)cc3)C2)o1 (stereo not drawn)	-1%	0%	0%	-13%	-7%	-4
COc1ncccc1-c1cnc2n[nH]c(-c3ccccc3)c2n1	x	34%[176 µM]	x	x	x	x
CCS(=O)c1ccccc1C(=O)OCC(=O)Nc1cccc(S(=O)(=O)N2CCCCC2)c1 (stereo not drawn)	-7%	-1%	0%	21µM*	-12%	-1
CCCCCCNC(=O)C(C#N)c1nc2ccccc2nc1N(CC)CC (stereo not drawn)	x	0%	x	x	x	-3
O=S1(=O)CC(N2CCN(Cc3ccccc3F)CC2)CN1Cc1cn(Cc2ccc(C(F)(F)F)cc2)nn1 (stereo not drawn)	x	40µM*	0%	x	x	4
COc1ccc(OCCSc2nc3ccccc3c(=O)[nH]2)cc1	0%	11%	3%	4.1µM*	-9%	-9
O=C1CCCC2=C1C(c1ccc(Cl)c(Cl)c1)c1c([nH]n(-c3ccccc3)c1=O)N2 (stereo not drawn)	x	u	x	x	x	9
O=C(/C=C/c1ccc(-c2cccc(Cl)c2)o1)c1cc(Cl)ccc1Cl	x	18µM*	x	x	x	-3
COc1cc(N=Nc2cccc(S(N)(=O)=O)c2)c2ccccc2c1N	108%	6.3µM*	u	u	-28%	41
Cc1cc(NC(=O)CSc2ccc3nnc(-c4cccc(F)c4)n3n2)no1	x	45µM*	0%	-7%	0%	-6
CCN(CC)c1ccc(NC(=S)Nc2ccccc2)cc1	x	u	x	x	x	25
COc1ccc(S(=O)(=O)N(C)C[C@H]2Oc3ccc(NC(=O)Nc4ccc(C(F)(F)F)cc4)cc3C(=O)N([C@H](C)CO)C[C@@H]2C)cc1	-2%	u	0%	23µM*	u	-10
SMILES	ERG Ets-DNA blk	ALOX12 inh	Nrf2 ARE act	Nrf2 block	A549 tox	LDHA block
Cc1ccc(NC(=O)C2=C(c3ccccc3)NC(=S)NC2c2ccc(Cl)cc2)cc1 (stereo not drawn)	x	35µM*	x	x	x	-6
Cc1ccc(-n2nnnc2CNS(=O)(=O)c2ccc(Cl)cc2)cc1C	x	-41%	x	x	x	0
COCCN(C(=O)CSc1nnc(-c2ccc(Cl)cc2)o1)c1c(N)n(CC(C)C)c(=O)[nH]c1=O	-9%	u	0%	-6%	-9%	-7
CCN(CC)c1ccc(C(=C2C=CC(=[N+](CC)CC)C=C2)c2ccc(N(CC)CC)cc2)cc1	u	-62%	-3%	5.8µM*	7.3µM*	4
CCN(CC)CCn1c2ccccc2c2cnc(N)c(C#N)c21	0%	-19%	12%	5.2µM*	u	-4
Cc1ccccc1C(=O)NNC(=S)NC(=O)c1cccs1	7%	-25%	9%	15µM*	u	-2
Cn1c(=O)c(/C=C/c2ccccc2)nc2ccccc21	-8%	u	5µM*	u	2%	-4
COc1ccc(NC(=O)CCSc2ccc(C)cc2)cc1S(=O)(=O)Nc1ccccc1Cl	5%	-2%	0%	23µM*	2%	-4
S=c1[nH]nc(-c2ccc(Cl)cc2)n1/N=C/C=C/c1ccco1	9%	14µM*	u	-2%	-4%	1
Clc1ccc(Sc2ccnc3cc(Cl)ccc23)cc1	x	18%	x	x	x	-1
Cc1ccc(S(=O)(=O)N2[C@@H](c3ccc(C(C)(C)C)cc3)C(C(=O)O)=CC[C@H]2c2ccc3c(c2)OCO3)cc1	-2%	u	1%	23µM*	-21%	-9
Cc1nc(SCC(=O)Nc2ccc(S(=O)(=O)N3CCOCC3)cc2)c2c(C)c(C)sc2n1	15%	1%	0%	12µM*	u	4
CCOC(=O)c1ccc(NC(=O)c2ccc(CN3CCc4ccccc4C3)cc2)cc1	7%	u	0%	23µM*	u	-9
Nn1cnc2ccccc21	x	-59%	x	x	x	10
Oc1ccc2ccccc2c1CN1CCN(C/C=C/c2ccccc2)CC1	-8%	u	0%[9.22 µM]	7%	-1%	4
O=S(=O)(NCc1ccc(N2CCCC2)nc1)c1ccccc1	x	-6%	x	x	x	3
CN(CCc1noc(COc2ccc(F)cc2F)n1)C(=O)c1ccccc1C(F)(F)F	x	u	x	x	x	-8
C/C(=N\Nc1ccc(F)cc1F)c1ccc(Br)s1	-2%	32µM*	u	0%	0%	8
CCC(C)(C)C1CCC(NC(=O)C(=O)Nc2cccc(Cl)c2C)CC1 (stereo not drawn)	x	u	x	x	x	3
Cn1nnnc1Sc1ncnc2scc(-c3ccc(F)cc3)c12	0%	4%	u	23µM*	u	-6
Cc1ccc(/C=N/NC(=O)CCSc2ccccc2)cc1	4%	-16%	4%	-4%	-4%	-11
N/C(=C\C(=O)c1c(O)c(F)c(F)c(F)c1F)C(=O)O	x	u	x	x	x	-2
O=C(CN1Cc2ccccc2C1=O)Nc1ccc(S(=O)(=O)N2CCCCCC2)cc1	x	u	x	x	x	0
O=C(CN1CCCC1)Nc1ccc(OC(F)(F)F)cc1	-4%	u	0%	22%	6%	-15
